The panel holds about 83,000 compounds, 20% with a hit somewhere; the sample as a whole holds those more often.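 Testing used 96-well plates and a 48-hour single-concentration exposure. Example: -40 means 40% of the starting cells died.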 Unmarked numbers belong to inactive results. Activity calls are given as the source filed them. The calls were made as follows: active = growth percent below 10; inactive = the rest.
Assays:
Experiment in all cases: NCI-60 one-dose screen, 48 h (100 = growth as untreated, 0 = no growth, -100 = all killed)
Conditions in all cases: 10 µM unless noted
[1] = system: HCT-15 colon
[2] = system: HT29 colon
[3] = system: SNB-75 CNS
[4] = system: SNB-19 CNS
[5] = system: U251 CNS
[6] = system: PC-3 prostate
[7] = system: SK-MEL-5 melanoma
[8] = system: UACC-62 melanoma
[9] = system: LOX IMVI melanoma
[10] = system: SK-MEL-28 melanoma
[11] = system: SK-MEL-2 melanoma
[12] = system: EKVX NSCLC
[13] = system: SN12C renal
[14] = system: UO-31 renal
[15] = system: TK-10 renal
[16] = system: ACHN renal
[17] = system: CAKI-1 renal
[18] = system: A498 renal
[19] = system: CCRF-CEM leukemia
[20] = system: MOLT-4 leukemia

Structure (SMILES) | growth [1] | growth [2] | growth [3] | growth [4] | growth [5] | growth [6] | growth [7] | growth [8] | growth [9] | growth [10] | growth [11] | growth [12] | growth [13] | growth [14] | growth [15] | growth [16] | growth [17] | growth [18] | growth [19] | growth [20]
Nc1nc(N)c2c(n1)NC(c1ccc(Cl)cc1)CC(c1ccc(Nc3nc(NCCO)nc(N4CCOCC4)n3)cc1)=N2 (stereo not given) | 53.7% | 57.2% | 72.5% | 87.4% | 59.5% | 64% | 67.4% | 89.9% | 61.2% | 83.5% | 88.2% | 89.8% | 82.1% | 84.4% | 103% | 93.7% | 97.2% | 90.6% | 48.2% | 45.5%
COc1ccc(-c2nc3ccc(-c4nnc(SCC(=O)Nc5ccc(C(=O)/C=C/c6ccc(Cl)cc6)cc5)o4)cc3[nH]2)cc1 | 86.1% | 104% | 94.7% | 108% | 94.3% | 94.9% | 98.9% | 94% | -29.9% (active) | 101% | 111% | 99.7% | 88.3% | 85.3% | 120% | 97.7% | 97.2% | 84.3% | 96% | 88.3%
C=C(C)[C@@H]1CC[C@]2(COC)CC[C@]3(C)[C@H](CC[C@@H]4[C@@]5(C)CCCNC(C)(C)[C@@H]5CC[C@]43C)[C@@H]12 | 2.81% (active) | 13.7% | 76.3% | 66.5% | 22.2% | 39.5% | 48.1% | 75.2% | -90.8% (active) | -61.2% (active) | 84.6% | 53.9% | 73.6% | 60.8% | 79.6% | 67% | 19% | 62.3% | -10.1% (active) | -32.3% (active)
O=C(CNc1nc(-c2cccc([N+](=O)[O-])c2)cs1)Nc1cccc(Cl)c1 | 98.4% | 116% | 101% | 99.5% | 106% | 98.5% | 103% | 92.7% | 115% | 104% | 107% | 89.2% | 99.4% | 80.5% | 149% | 101% | 106% | 93% | 103% | 101%
O=C1Nc2ccccc2/C1=C/c1ccc(COCC2CO2)n1-c1ccc(O)cc1 (stereo not given) | 107% | 110% | 95.1% | 97.7% | 99.4% | 101% | 101% | 96% | 79.6% | 106% | 101% | 102% | 105% | 89.7% | 104% | 97% | 98.3% | 115% | 89.2% | 98.8%
CC(=O)N1N=C(c2cccc(-n3cccc3)c2)CC1c1cccc(F)c1 (stereo not given) | 92.8% | 100% | 104% | 88.5% | 93.4% | 84.9% | 98.7% | 81% | 95.5% | 103% | 103% | 95.7% | 97.1% | 75.4% | 123% | 101% | 86.5% | 101% | 94.4% | 90.3%
C=C1CC[C@@H]2[C@]3(C)COC(c4ccccc4)O[C@@H]3CC[C@@]2(C)[C@@H]1C/C=C1/C(=O)OC[C@H]1O (stereo not given in full) | 65.5% | 54.8% | 100% | 97% | 64.2% | 82.4% | 94.7% | 85.7% | 33.8% | 107% | 93.3% | 100% | 79.9% | 75.7% | 109% | 100% | 83.7% | 109% | 9.03% (active) | 84%
COc1cc2oc(-c3cccc(N)c3)cc(=O)c2c(OC)c1OC | 101% | 109% | 97.8% | 97.8% | 103% | 98.7% | 98.8% | 93.5% | 111% | 108% | 102% | 104% | 96.6% | 80.6% | 96.9% | 103% | 83.5% | 101% | 102% | 106%

From PubChem BioAssay (NCI)
